Where “and” joins values, the source holds several entries; their conditions need not be identical. Equal values may be shown once. Inconclusive results are not listed. Calls of active or inactive are those of the source. Calls come from the whole dose curve; as a rule, active = well fitted curve in the direction sought with a large enough effect in the repeat runs; inconclusive = weak or mixed curves; inactive = no such curve, though single readings can be large; an effect the other way counts as inactive or inconclusive.
Columns and labels:
[1] = qHTS RealTime-Glo MT Cell Viability Assay in HepG2 cells - 40 hour (AID 1224870); note: nearly all actives have a fitted effect of over 50% in size
Summary of the method: (§1)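 HepG2 cells mixed with RealTime-Glo MT reagents (NanoLuc plus cell-permeant prosubstrate) were seeded at 600 cells/well, incubated 5 h at 37 C/5% CO2, then pinned with compounds in DMSO; nonlytic luminescence tracked viability during 40 h treatment.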

[2] = A CellTox Green Cytotoxicity Assay to monitor cytotoxicity in HEK293 cells - 40 hour (AID 1224871); note: nearly all actives have a fitted effect of over 45% in size
Summary of the method: (§2)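 Real-time, in one plate: 600 HEK293 cells/well with dead-cell DNA dye, pinned compound after 5 h, 37 C incubation over 40 h; viable cells give no appreciable fluorescence.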

[3] = qHTS RealTime-Glo MT Cell Viability Assay in HEK293 cells - 16 hour (AID 1224872); note: top concentration of the series differs between compounds; nearly all actives have a fitted effect of over 50% in size
Summary of the method: (§3)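 Reads taken at 0, 8, 16, 24, 32 and 40 h from the same wells. HEK293 cells (600/well) carried RealTime-Glo reagents from seeding, with compound added after a 5 h settle at 37 C.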

[4] = qHTS RealTime-Glo MT Cell Viability Assay in HepG2 cells - 8 hour (AID 1224873); note: nearly all actives have a fitted effect of over 55% in size
Summary of the method: as §1

[5] = qHTS RealTime-Glo MT Cell Viability Assay in HEK293 cells - 40 hour (AID 1224874); conditions: RealTime-Glo luminescence; max response: hits give low values; note: nearly all actives have a fitted effect of over 50% in size
Summary of the method: (§4)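 Kinetic, non-lysing viability readout. Seed HEK293 (600/well) with reagent, incubate 5 h at 37 C/5% CO2, pin 23 nL compound in DMSO, incubate at 37 C, read luminescence at 0, 8, 16, 24, 32, 40 h.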

[6] = A CellTox Green Cytotoxicity Assay to monitor cytotoxicity in HEK293 cells - 24 hour (AID 1224875); note: series mostly up to about 77 µM; nearly all actives have a fitted effect of over 45% in size
Summary of the method: as §2

[7] = A CellTox Green Cytotoxicity Assay to monitor cytotoxicity in HepG2 cells - 16 hour (AID 1224876); note: nearly all actives have a fitted effect of over 45% in size
Summary of the method: (§5)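 Cytotoxicity was tracked as dead-cell DNA fluorescence in HepG2 cells treated with test compounds at 37 C; each time-point value comes from one kinetic series spanning 0, 8, 16, 24, 32 and 40 h.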

[8] = qHTS RealTime-Glo MT Cell Viability Assay in HepG2 cells - 32 hour (AID 1224877); note: nearly all actives have a fitted effect of over 55% in size
Summary of the method: (§6)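 HepG2 suspension premixed with RealTime-Glo reagents is plated at 600 cells per well and left 5 h at 37 C/5% CO2. Compounds in DMSO then go in, and bioluminescence reflecting viable cell number is recorded over 40 h.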

[9] = A CellTox Green Cytotoxicity Assay to monitor cytotoxicity in HepG2 cells - 24 hour (AID 1224878); note: nearly all actives have a fitted effect of over 45% in size
Summary of the method: as §5

[10] = A CellTox Green Cytotoxicity Assay to monitor cytotoxicity in HepG2 cells - 40 hour (AID 1224879); note: nearly all actives have a fitted effect of over 40% in size
Summary of the method: as §5

[11] = qHTS RealTime-Glo MT Cell Viability Assay in HEK293 cells - 0 hour (AID 1224880)
Summary of the method: as §4

[12] = A CellTox Green Cytotoxicity Assay to monitor cytotoxicity in HEK293 cells - 32 hour (AID 1224881); note: nearly all actives have a fitted effect of over 40% in size
Summary of the method: as §2

[13] = A CellTox Green Cytotoxicity Assay to monitor cytotoxicity in HepG2 cells - 0 hour (AID 1224882); note: nearly all actives have a fitted effect of over 35% in size
Summary of the method: as §5

[14] = A CellTox Green Cytotoxicity Assay to monitor cytotoxicity in HepG2 cells - 32 hour (AID 1224883); note: nearly all actives have a fitted effect of over 50% in size
Summary of the method: as §5

[15] = A CellTox Green Cytotoxicity Assay to monitor cytotoxicity in HEK293 cells - 8 hour (AID 1224884); note: nearly all actives have a fitted effect of over 35% in size
Summary of the method: as §2

[16] = qHTS RealTime-Glo MT Cell Viability Assay in HepG2 cells - 16 hour (AID 1224885); note: nearly all actives have a fitted effect of over 50% in size
Summary of the method: as §6

[17] = qHTS RealTime-Glo MT Cell Viability Assay in HEK293 cells - 24 hour (AID 1224886)
Summary of the method: as §3

[18] = qHTS RealTime-Glo MT Cell Viability Assay in HEK293 cells - 8 hour (AID 1224887)
Summary of the method: as §4

[19] = A CellTox Green Cytotoxicity Assay to monitor cytotoxicity in HEK293 cells - 16 hour (AID 1224888); note: nearly all actives have a fitted effect of over 35% in size
Summary of the method: as §2

[20] = qHTS RealTime-Glo MT Cell Viability Assay in HepG2 cells - 0 hour (AID 1224889); note: nearly all actives have a fitted effect of over 50% in size
Summary of the method: as §6
% is set by controls: 0 for no effect and ±100 for the full control effect.

CC1(C)CC(N=C=O)CC(C)(CN=C=O)C1 (stereo not given)
inactive: Potency [1] | Potency [2] | Potency [3] | Potency [4] | max response [5] 8.76% and 2.25% | Potency [6] | Potency [7] | Potency [8] | Potency [9] | Potency [10] | Potency [11] | Potency [12] | Potency [13] | Potency [14] | Potency [15] | Potency [16] | Potency [17] | Potency [18] | Potency [19] | Potency [20]

OC[C@@H](O)[C@H](O)[C@H](O)[C@@H](O)CO
inactive: Potency [1] | Potency [2] | Potency [3] | Potency [4] | max response [5] 7.24% and 7.63% | Potency [6] | Potency [7] | Potency [8] | Potency [9] | Potency [10] | Potency [11] | Potency [12] | Potency [13] | Potency [14] | Potency [15] | Potency [16] | Potency [17] | Potency [18] | Potency [19] | Potency [20]

CCCCCC/C=C/CCCCCCCC(=O)O
inactive: Potency [1] | Potency [2] | Potency [3] | Potency [4] | max response [5] 2.68% and -1.87% | Potency [6] | Potency [7] | Potency [8] | Potency [9] | Potency [10] | Potency [11] | Potency [12] | Potency [13] | Potency [14] | Potency [15] | Potency [16] | Potency [17] | Potency [18] | Potency [19] | Potency [20]

CC(=O)Nc1ccc(C(=O)O)cc1
inactive: Potency [1] | Potency [2] | Potency [3] | Potency [4] | max response [5] 0.373% and -0.782% | Potency [6] | Potency [7] | Potency [8] | Potency [9] | Potency [10] | Potency [11] | Potency [12] | Potency [13] | Potency [14] | Potency [15] | Potency [16] | Potency [17] | Potency [18] | Potency [19] | Potency [20]

C=CC(=O)OCCCCCCCC(C)C
inactive: Potency [1] | Potency [2] | Potency [3] | Potency [4] | max response [5] 4.58% and 25.2% | Potency [6] | Potency [7] | Potency [8] | Potency [9] | Potency [10] | Potency [11] | Potency [12] | Potency [13] | Potency [14] | Potency [15] | Potency [16] | Potency [17] | Potency [18] | Potency [19] | Potency [20]

Reference: PubChem BioAssay (Tox21)
